This note sets out measurements from PubChem BioAssay AID463173 (ICCB-Longwood Screening Facility, Harvard Medical School, 2010).

Out of some 52,000 compounds screened, about 4,300 (8.3%) were called active. No stated cut-off is given here; in the data, active means survival mostly below about 52% (no sharp cut-off); inactive means mostly above about 56%. The full list was thinned out, with actives kept by preference.

The assay has as its system DeltatarO mutant. Nature of the assay: S. aureus survival, RN4220 and DeltatarO strains – OD600, teichoic acid synthesis inhibitors, primary screen (AID 463173). As to conditions: S. aureus RN4220 wild type/DeltatarO growth, OD600, 18 h, hits give low values, screened at 18.75 µg/mL (by protocol).
As to `CC(=O)Oc1ccc(Nc2nc3nonc3nc2Nc2ccccc2)cc1`, the survival was 83% (inactive).

For the compound `CCOC(=O)c1ccc(-c2ccc(/C=C(\C#N)C(=O)Nc3ccc(OCC)cc3)o2)cc1`, the survival is 60% (inactive).

Regarding `Cc1ccc(NC(=O)CSc2nc(C)c(Cc3ccccc3)c(=O)[nH]2)cc1`, the survival was 48% (inactive).

Turning to `COc1cccc(C(=O)Nc2ccccc2-c2nc(-c3ccc(C)cc3)no2)c1`, the survival is 48% (active).

As for `CC1=C(c2ccc(C)c(C)c2)S(=O)(=O)N=C1N1CCC(C(=O)NC(C)Cc2ccco2)CC1` (configuration not stated), the survival is 83% (inactive).

Regarding `COc1ccccc1NC(=O)CSc1nnc(-c2nonc2NC(C)=O)n1-c1ccccc1`, the survival is 63% (inactive).

Turning to `OCCN(CCO)CC(O)Cn1c2ccc(Br)cc2c2cc(Br)ccc21` (configuration not stated), the survival was 2% (active).

For the compound `Cc1ccc(C)c(Nc2nn3c(=O)c4cc5c(cc4nc3s2)OCO5)c1`, the survival was 37% (active).

On to `CNC(=O)C1CCC(Cn2c(=O)c3sccc3n(CC(=O)NCc3ccccc3)c2=O)CC1` (configuration not stated), for which the survival is 32% (active).

Regarding `CCn1c2ccccc2c2cc(NC(=O)COc3cc(C)ccc3C)ccc21`, the survival is 29% (active).

Regarding `Cc1ccc2c(CC(=O)Nc3ccc(S(=O)(=O)N4CCC(C)CC4)cc3)coc2c1`, the survival was 59% (inactive).

Regarding `Cc1cc(C)cc(NS(=O)(=O)c2ccc3[nH]cc(C(=O)N4CCCCC4)c(=O)c3c2)c1`, the survival was 83% (inactive).

For `CC(C)(C)OC(=O)N1CCC(c2c(C(=O)N3CCN(c4ncccn4)CC3)cnn2-c2ccccc2)CC1`, the survival is 94% (inactive).

For the compound `CCOc1ccc(Nc2cc(C)nc3nncn23)cc1`, the survival was 60% (inactive).

`COc1ccc(-c2nnc(SCC(=O)NC3CCCC3)nc2-c2ccc(OC)c(OC)c2)cc1OC`: the survival was 47% (active).

As for `CC(C)N(C(=O)CSc1nnc(Cn2nnc3ccccc32)n1C)C(C)C`, the survival is 81% (inactive).

Consider `Cc1ccccc1-n1c(SCC(=O)N(C(C)C)C(C)C)nnc1-c1cccnc1`, for which the survival is 99% (inactive).

Take `COc1ccc(-c2noc(CNC(=O)c3cc(OC)c(OC)c(OC)c3)n2)cc1`: the survival was 55% (inactive).

On to `Cc1ccccc1Cn1cnc2ccccc21`, for which the survival is 77% (inactive).

As to `N#C/C(=C/c1ccc(Cl)cc1)c1nc(-c2ccc(Br)cc2)cs1`, the survival is 65% (inactive).

As for `COc1ccc(C)cc1NC(=O)CN1C(=O)COc2ccc(S(=O)(=O)N3CCC(C)CC3)cc21`, the survival was 69% (inactive).

On to `CCOC(=O)N1CCC(NC(=O)c2cnn(-c3cccc(Cl)c3C)c2C2CCN(C(=O)OC(C)(C)C)CC2)CC1`, for which the survival is 20% (active).

As to `COc1cccc(C(=O)N(Cc2cccnc2)c2nc3c(OC)ccc(C)c3s2)c1OC`, the survival is 73% (inactive).

Turning to `Cc1cccc(N2CCN(C(=O)C3CCN(Cc4nc(-c5ccc(Cl)cc5)oc4C)CC3)CC2)c1C`, the survival is 60% (inactive).

As for `O=S(=O)(NCCSc1nnnn1-c1ccccc1)c1ccc(F)cc1`, the survival is 76% (inactive).

Consider `COc1ccc(-c2noc(-c3ccc(C)cc3Cl)n2)cc1OC`, for which the survival was 136% (inactive).

Consider `CCOC(=O)c1c(-c2ccccc2)oc2ccc(N(C(C)=O)S(=O)(=O)c3ccc(C)cc3)cc12`, for which the survival was 62% (inactive).

With `Cc1ccc(-c2cc(C(=O)O)n(Cc3ccccc3)n2)cc1`, the survival was 67% (inactive).

For the compound `COc1ccc(-c2nn(-c3ccccc3)cc2C2NC(=O)NC(C)=C2C(=O)OC(C)C)cc1Cl` (configuration not stated), the survival was 106% (inactive).

Turning to `Cc1ccc(COc2ccc3oc(-c4ccccc4)c(C(=O)O)c3c2)cc1`, the survival was 34% (active).

In the case of `CCN(CC)c1ccc(C=C2C(=O)OC3(CCCC3)OC2=O)cc1`, the survival was 83% (inactive).

On to `Cc1cccc(-c2noc(CN(C(=O)c3ccccc3Cl)C(C)C)n2)c1`, for which the survival is 62% (inactive).

Turning to `O=C(Nc1sc2c(c1C(=O)Nc1ccccc1Cl)CCCC2)c1ccccc1F`, the survival is 48% (active).

For `CCCSc1nc2sc3c(c2c(=O)n1-c1ccc(C)cc1)CCCC3`, the survival is 8% (active).

`COc1ccc(Cn2c(CCC(=O)Nc3cccc(OC)c3)nc3cccnc32)cc1`: the survival was 68% (inactive).

`C[N+](C)(C)CCNC(=O)c1ccc(/C=N/O)nc1`: the survival was 81% (inactive).

For the compound `CCN(Cc1nc(-c2cccc(C)c2)no1)S(=O)(=O)c1ccc(C)cc1`, the survival is 43% (active).

As for `COC(=O)c1ccc(Cn2nnc3c(=O)[nH]c(C4CCCN(S(=O)(=O)c5ccccc5)C4)nc32)cc1` (configuration not stated), the survival is 99% (inactive).

With `CC(C)(C)c1ccc(C(=O)NCC(c2cccs2)S(=O)(=O)c2ccc(F)cc2)cc1` (configuration not stated), the survival was 90% (inactive).

Regarding `Cc1cc(C)c(S(=O)(=O)Nc2ccc3oc4c(c3c2)CCCC4)cc1C`, the survival was 55% (inactive).

Take `O=C(c1[nH]c2ccccc2c1Sc1ccc(Cl)cc1)N1CCCCC1`: the survival is 11% (active).

With `CCNc1cc(N2CCN(C3CCCCC3)CC2)c2noc3c2c1C(=O)c1ccccc1-3`, the survival is 73% (inactive).

Turning to `Cc1cc(C)cc(NC(=O)CCCc2nc(-c3ccccc3Cl)no2)c1`, the survival was 89% (inactive).

As to `COC(=O)c1ccc(NC(=O)CN(Cc2ccccc2)S(=O)(=O)c2ccc(C)cc2)cc1`, the survival is 42% (active).

For `COc1cccc(C(=O)CN2C3=NCCN3c3ccccc32)c1`, the survival is 106% (inactive).

Take `CCN(CC)CCCNC(=O)CN1N=C(c2ccccc2)CCC1=O`: the survival is 87% (inactive).

For `CCOC(=O)c1c(NC(=O)/C=C/c2ccc(C)cc2)sc(C(C)=O)c1C`, the survival was 79% (inactive).

Take `COC(=O)c1c(C)sc(-c2c(-c3cccc(Cl)c3)[nH]c3c2c(=O)[nH]c(=O)n3C)c1O`: the survival was 113% (inactive).

As to `Cc1ccc2onc(CNC(=O)Nc3cc(F)ccc3F)c2c1`, the survival was 49% (inactive).

Turning to `NNC(=O)C1CCN(S(=O)(=O)c2ccccc2N)CC1`, the survival was 95% (inactive).

In the case of `Cc1ccn2c(Nc3ccc4c(c3)OCO4)c(-c3ccc(N(C)C)cc3)nc2c1`, the survival is 101% (inactive).

On to `Cc1ccc(CSc2nc(-c3cccs3)ccc2C#N)cc1`, for which the survival was 25% (active).

For `O=C(COc1ccc(Cl)cc1)Nc1ccc(-c2nc3ccccc3s2)c(O)c1`, the survival was 68% (inactive).

`COC(=O)c1ccccc1NC(=O)c1cnc2c(-c3cccc(C)c3)c(C)nn2c1C`: the survival was 128% (inactive).

As for `Cc1cccc(-c2noc(CNC(=O)c3ccccc3Br)n2)c1`, the survival was 72% (inactive).

Take `Cc1ccc(-n2ncc3c(N(CCO)Cc4ccccc4)ncnc32)cc1`: the survival was 8% (active).

Regarding `O=C(NC(CO)C(=O)O)c1ccncc1` (configuration not stated), the survival was 94% (inactive).

Regarding `Cc1ccc(NC(=O)C2CCCN2S(=O)(=O)c2ccc3nc(-c4ccccc4)[nH]c3c2)cc1C` (configuration not stated), the survival is 92% (inactive).

On to `COc1ccccc1N1CCN(C(=O)c2cc3c(s2)-c2ccccc2OC3)CC1`, for which the survival is 88% (inactive).

Regarding `Cc1ccc(-c2nnc(SCC(=O)c3ccc(Cl)cc3)n2-c2ccccc2)cc1`, the survival is 85% (inactive).

As for `CCOc1ccc(C(=O)Nc2ccc3c(c2)OCCO3)cc1Br`, the survival was 37% (active).

On to `CCOC(=O)c1ccccc1NC(=O)COc1cc(=O)n(CC)c2ccccc12`, for which the survival was 53% (inactive).

As for `Cn1nc(C(=O)N2CCN(c3cccc(Cl)c3)CC2)c2c1-c1ccccc1S(=O)(=O)C2`, the survival is 37% (active).

For `Cc1ccc(NC(=O)CSc2nc(-c3ccco3)cc(C(F)(F)F)n2)c(C)c1`, the survival is 63% (active).

For the compound `COc1ccc(NC(=O)c2ccco2)cc1NC(=O)c1cc(OC)c(OC)c(OC)c1`, the survival was 71% (inactive).

Regarding `Cc1ccc(C(=O)C2=C(O)C(=O)N(CCc3ccccc3)C2c2ccncc2)o1` (configuration not stated), the survival was 103% (inactive).

In the case of `Cc1ccc(-c2ccc(=O)n(CC(=O)NCCc3ccccc3)n2)cc1`, the survival was 57% (inactive).

With `COCCCN1C(=O)c2ccccc2CC1(C)C(=O)NC1CCCCC1` (configuration not stated), the survival is 97% (inactive).

Turning to `CCc1cccc(NC(=O)C2CCCN(S(=O)(=O)c3cccs3)C2)c1` (configuration not stated), the survival was 80% (inactive).

Regarding `Cc1ccc(Nc2c(-c3ccc(N4CCOCC4)cc3)nc3ncccn23)cc1C`, the survival is 88% (inactive).

As for `CN(C)c1ccc(-c2noc(C3CC(=O)N(c4ccc5c(c4)OCCO5)C3)n2)cc1` (configuration not stated), the survival was 92% (inactive).

Take `CC(C)(C)c1nn(-c2ccccc2)c2[nH]c(=O)c(CNc3ccc4c(c3)OCO4)cc12`: the survival is 86% (inactive).

Regarding `CC(=O)c1ccc(NC(=O)CSc2nc(C3CCCC3)nc3c2c(=O)n(C)c(=O)n3C)cc1`, the survival was 78% (inactive).

With `CCCCN1C(=O)C(O)(CC(=O)c2ccc(C)cc2C)c2cc(Br)ccc21` (configuration not stated), the survival is 11% (active).

With `Cc1nc2nc(NC(=O)c3ccc(F)cc3)[nH]n2c(=O)c1Cc1ccccc1`, the survival was 101% (inactive).

Turning to `NS(=O)(=O)c1ccc(NC(=O)CCn2c(=O)oc3ccccc32)cc1`, the survival is 73% (inactive).

As to `COc1ccc(-c2ccc(Nc3ccc(C(=O)N4CCCCCC4)cc3)nn2)cc1`, the survival is 71% (inactive).

Take `Cc1cc(Sc2ccc(Cl)cc2)nc2ccccc12`: the survival is 45% (inactive).

`COc1ccc(NC(=O)c2ccc(-c3nc(CSc4ccccc4)c(C)o3)cc2)cc1OC`: the survival was 84% (inactive).

Regarding `CCC(C)NC(=O)CSc1c2c(nc3cc(Cl)ccc13)CCCC2` (configuration not stated), the survival is 82% (inactive).

For `O=C(CN1C(=O)CCc2cc(S(=O)(=O)N3CCCCC3)ccc21)NCc1ccc(Cl)cc1`, the survival is 78% (inactive).

Consider `CCCN1C(=O)CC(C(=O)OC)=C1C`, for which the survival was 81% (inactive).

In the case of `CC1CCN(c2nc3c(S(=O)(=O)c4ccc(Cl)cc4)nnn3c3ccsc23)CC1`, the survival is 113% (inactive).

Regarding `COc1ccccc1C(=O)NC(=O)Nc1ccc(-n2nc(C(F)(F)F)cc2C(F)(F)F)cc1`, the survival was 59% (inactive).

Consider `COc1ccc(CNC(=O)c2cnn(-c3ccc(F)cc3)c2-n2cccc2)cc1`, for which the survival was 89% (inactive).

As for `CC(C)C(=O)c1cn(CC(=O)NCc2cccs2)c2ccccc12`, the survival was 88% (inactive).

As to `COc1ccc(-n2c(SCc3ccccc3F)nc3c([nH]c4ccccc43)c2=O)cc1OC`, the survival is 68% (inactive).

In the case of `Cc1ccc(CNC(=O)CN2CCN(Cc3ccc(F)cc3Cl)C2=O)cc1`, the survival was 79% (inactive).

For the compound `Cc1cc(C)c(NC(=O)CSc2nccn2Cc2ccco2)c(C)c1`, the survival was 76% (inactive).

For the compound `COCCCNC(=O)C(=O)Nc1c2c(nn1-c1cccc(Cl)c1)CSC2`, the survival was 79% (inactive).

Consider `CCC(C(=O)N1CCN(c2ccc(OC)cc2)CC1)n1nc(C)n2c(cc3occc32)c1=O` (configuration not stated), for which the survival was 117% (inactive).

Consider `COCc1cc(C)nc2c1C(=O)NC(c1ccc(Br)cc1)N2Cc1ccccc1` (configuration not stated), for which the survival is 69% (inactive).
